Screens: PubChem BioAssay, National Center for Advancing Translational Sciences (NCATS)
Sm TGR inh: blocks Schistosoma mansoni thioredoxin glutathione reductase. Potency, µM (top dose mostly 114 µM), inactives show at the highest dose activity change, negative = inhibition, hits mostly inhibitors. purified TGR, DTNB reduction, TNB absorbance 405 nm. 3% of 360,000 active. Q962Y6. AID 485364; further: nearly all actives have a fitted effect of over 60% in size
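TGR 20 nM + NADPH 100 uM (dispensed conc.), cpd preinc 15 min RT; start with NADPH (500 uM addition) then DTNB (15 mM addition). Kinetic TNB absorbance, 405 nm filter. Four-parameter Hill fit across titration.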
AmpC no deterg: blocks E. coli AmpC beta-lactamase in detergent-free assay; AmpC nitrocefin hydrolysis, absorbance 480 nm, 0.0001% Triton; Potency, µM (highest dose often 57.1 µM), for inactives: top-dose activity change, negative = inhibition, actives largely listed as inhibitors; P00811; 0.52% of 330,000 active;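 further: plate controls were no compound for no effect and no enzyme for full effect; nearly all actives have a fitted effect of over 20% in size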
Target sequence (P00811 whole entry, looked up): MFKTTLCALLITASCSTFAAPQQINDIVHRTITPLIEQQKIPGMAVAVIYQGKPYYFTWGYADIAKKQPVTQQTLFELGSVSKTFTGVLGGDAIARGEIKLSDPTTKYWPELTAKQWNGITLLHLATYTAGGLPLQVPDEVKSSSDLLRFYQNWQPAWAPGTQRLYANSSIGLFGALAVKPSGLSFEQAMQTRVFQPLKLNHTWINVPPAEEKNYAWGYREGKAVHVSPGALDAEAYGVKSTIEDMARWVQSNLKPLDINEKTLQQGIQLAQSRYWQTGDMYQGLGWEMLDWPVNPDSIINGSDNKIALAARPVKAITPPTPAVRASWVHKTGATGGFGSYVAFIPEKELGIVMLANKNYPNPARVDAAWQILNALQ
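20 mM phosphate pH 7.0 + 0.01% (detergent screen) or 0.0001% Triton X-100; 5.3 nM AmpC reagent; cpd preinc 15 min RT; nitrocefin (800 uM stock) to start; A480 q20 s × 4 min; Activity was normalised to no-enzyme and no-compound control wells.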
AmpC detergent: AmpC beta-lactamase inhibition with detergent present | 0.041% of 370,000 active | P00811 | AmpC hydrolysis of nitrocefin, absorbance 480 nm, 0.01% Triton | Potency, µM (series often up to 114 µM), for inactives: at the highest dose activity change, negative = inhibition, usual class: inhibitors | AID 485294;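 further: 0% = no-compound wells and -100% = no-enzyme wells; nearly all actives have a fitted effect of over 25% in size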
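AmpC (5.3 nM in the dispensed reagent) in 20 mM phosphate pH 7.0 with 0.01% (detergent screen) or 0.0001% Triton X-100 was preincubated with compounds for 15 min at room temperature. Nitrocefin was then added from an 800 uM solution, and hydrolysis was followed at 480 nm.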
The depositor's hits bear a star; ? = inconclusive; / = no result shown; [ ] = dose if it differs, or a comment. Only some compounds are listed: those with a hit (about 3.3% of all), similar ones and a draw of the others. The call rests on the fitted dose curve; in most records, active means well fitted curve in the direction sought with a large enough effect; inconclusive means small, poorly fitted or top-dose-only effect, or another doubt; inactive means no such curve, though single readings can be large; an effect the other way counts as inactive or inconclusive. Unless noted, on the % scale 0 is the no-effect control and ±100 the full control effect; potency means the concentration at half of the fitted maximal effect.

SMILES	Sm TGR inh	AmpC no deterg	AmpC detergent
CCN(CC)c1ccc2c(Cl)cc(=O)oc2c1	0.0%	-17.2%	-0.2%
CC1=C(C(=O)OCC(Cl)(Cl)Cl)N2C(=O)C(NC(=O)Cc3ccccc3)C2SC1 (stereo not given)	-1.2%	-29.0%	-1.9%
O=c1cccccc1NCc1ccccc1	35.5µM*	-18.5%	-0.2%
CSc1nc(C)cc(C)c1C(N)=O	-13.0%	-15.7%	-15.1%
Cc1cccc(/C=N/NC(=O)c2ccc(Br)cc2)c1	-2.0%	-37.2%	-9.0%
O=C(Cn1nnc(-c2cccc(C(F)(F)F)c2)n1)NNS(=O)(=O)c1cccc(C(F)(F)F)c1	0.5%	-14.3%	?
Nc1cc(=O)[nH]c(SCC(=O)N2N=C(c3ccc(Cl)cc3)CC2c2ccco2)n1 (stereo not given)	/	-27.0%	5.5%
Cc1ccc(CNC(=O)c2cc(Cl)cc(Cl)c2)n1C	31.6µM*	-37.3%	1.1%
CCn1c(-c2ccccc2)c(C(=O)CCl)c2ccccc21	17.8µM*	-41.2%	-5.7%
CC(C)COC(=O)N1C[C@H](O)C[C@H]1C(=O)Nc1ccc(Cl)cc1	5.3%	2.1%	-0.9%
O=[N+]([O-])c1cc(S(=O)(=O)C(F)(F)F)ccc1Sc1nc2ccccc2[nH]1	28.2µM*	-48.9%	-0.8%
CC(=O)N1CCN(c2csc3ccc(F)cc3c2=O)CC1	89.1µM*	/	-0.2%
COc1cc(C(=O)NCC(c2cccs2)N2CCOCC2)c([N+](=O)[O-])cc1OC (stereo not given)	-5.8%	-1.5%	-8.5%
O=C(Nc1ccnn1C1CCN(C(=O)c2cccc(C(F)(F)F)c2)CC1)C1CC1	?	-13.0%	0.8%
Cc1ccc2nc(N(CCCN(C)C)C(=O)c3sc4ccccc4c3Cl)sc2c1	?	155.1%	-3.2%
CCOc1ccc(C2C3=C(CCCC3=O)Nc3ccc4ncccc4c32)cc1 (stereo not given)	17.8µM*	-1.3%	3.5%
O=C(NCC(c1ccco1)N1CCOCC1)c1cccc([N+](=O)[O-])c1 (stereo not given)	-6.8%	-0.6%	?
Cc1ccc(N2C(=O)CC(Sc3nc4ccccc4o3)C2=O)cc1Cl (stereo not given)	12.6µM*	-45.4%	?
C#CCn1c(S(=O)(=O)Cc2ccc(C)cc2)nc(-c2ccccc2)c1-c1ccccc1	6.2%	-29.7%	-9.2%
Cc1ccc(/C=C/C(=O)N2CCN(S(=O)(=O)c3ccc(C)c(C)c3)CC2)o1	12.6µM*	42.4%	-9.2%
COc1ccc(NC(=O)CN(C)C(=O)C(CCSC)NC(=O)c2ccccc2)cc1 (stereo not given)	-9.8%	10.7%	-1.7%
Cc1nn2c3c(cnc2c1-c1ccccc1)C(=O)CC(c1ccco1)C3 (stereo not given)	35.5µM*	-19.7%	-5.3%
COc1ccc(CNCC(O)COCc2cccs2)cc1 (stereo not given)	9.2%[11.4 µM]	-7.9%	-14.8%
Cc1ccc(NC(=O)COC(=O)/C=C/c2ccc(Br)o2)cc1S(=O)(=O)N(C)C	25.1µM*	-27.6%	2.7%
COc1cccc(NC(=O)c2ccc3c(c2)N(CC(=O)N2CCOCC2)C(=O)C(C)(C)O3)c1	0.6%	47.4%	0.2%
SMILES	Sm TGR inh	AmpC no deterg	AmpC detergent
COCCNC(=O)CCCn1c(=O)c2cc(OC)c(OC)cc2n(CC(=O)c2ccccc2)c1=O	-0.1%	100.0%	-9.0%
COc1ccc(N2CCC(CNC(=O)Nc3ccc(C)c(C)c3)C2)cc1 (stereo not given)	?	-15.8%	?
C[C@@H]1Cc2c(O)c(O)cc(O)c2C(=O)O1	?	-2.8%	-5.1%
CN(C)c1ccc(C2C3C(=O)N(c4ccc(C(=O)O)cc4)C(=O)C3ON2c2ccccc2)cc1 (stereo not given)	-2.5%	-14.1%	-1.4%
CCCCCC(=O)Nc1cccc(C2=NOC3(C2)C[C@@H](C(N)=O)N(C(=O)c2ccc(Cl)cc2)C3)c1 (stereo not given in full)	-0.5%	143.5%	-5.3%
CC1(C#CC[N+]2(C)CCCCC2)CCC2C(O1)c1ccccc1OC2(C)C (stereo not given)	-1.2%	-1.0%	?
N#Cc1ccccc1NC(=O)CNc1ccc(Cl)c(C(F)(F)F)c1	0.7%	-17.6%	2.5%
CN(Cc1cccs1)C(=O)Cn1cnc2cc([N+](=O)[O-])ccc2c1=O	6.4%	-20.1%	?
Cn1cc(S(=O)(=O)N2CCN(c3cccc(Cl)c3)CC2)c(=O)n(C)c1=O	2.3%	40.5%	8.9%
O=C1CC(N2CCN(Cc3ccc4c(c3)OCO4)CC2)C(=O)N1c1cccc(Cl)c1 (stereo not given)	50.1µM*	14.6%	?
O=C(NCC1CCCO1)C1CC(=O)N(c2ccccc2)C1 (stereo not given)	3.3%	-11.5%	-1.0%
Cc1ccc(CNC(=O)CS(=O)(=O)Cc2nc(-c3ccccc3C)oc2C)cc1	1.8%	/	-1.5%
CCOC(=O)c1sc(=S)sc1SCc1cccc(C(F)(F)F)c1	4.3%	-17.3%	1.5%
Cc1ccc([C@@H]2CC=C(C(=O)O)[C@H](c3cccc(Cl)c3)N2S(=O)(=O)c2ccccc2C)cc1	/	-25.0%	/
CN(C)c1ccc(NC(=O)COC(=O)Cn2nnc3ccccc32)cc1	1.7%	-17.0%	-0.7%
CCOC(=O)N1CCC(NC(=O)c2cc(COc3c(C)cccc3C)on2)CC1	-24.2%	107.3%	-0.9%
Cc1cc(Cl)ccc1OCC(=O)OCC(=O)Nc1ccc(F)c([N+](=O)[O-])c1	4.5%	-19.3%	?
CN(C1CCCC1)C1CCN(C(=O)CNC(=O)/C=C/c2ccccc2)CC1	6.0%	-16.4%	12.9%
CC[C@H](C)/C=C(C)/C=C/C1=CC2=CC(=O)[C@]3(C)OC(=O)[C@@H](C(C)=O)[C@@H]3C2=CO1	14.1µM*	96.9%	6.5%
CCNC(=O)c1nn(-c2ccccc2C)nc1CO	2.7%	/	17.4%
O=[N+]([O-])c1c(NCc2ccco2)ccc2nonc12	-21.9%	-20.2%	-3.5%
CCOc1ccc2c(c1)[C@@H]1C=CC[C@@H]1[C@H](c1ccccc1Cl)N2	-7.5%	/	1.4%
CCOc1ccc(CCNC(=O)CCn2c(=O)c3cccn3c3ccc(F)cc32)cc1OCC	-5.4%	/	2.7%
Cc1cc(C=O)c(C)n1-c1cccc(C(=O)O)c1	0.0%	-5.9%	4.4%
Cc1cc(C)c(NC(=O)CSc2nc3ncc(Br)cc3[nH]2)c(Cl)c1	-15.2%	-36.2%	-7.8%
SMILES	Sm TGR inh	AmpC no deterg	AmpC detergent
Cc1cc(O)c(C(=O)/C=C/c2ccc(Cl)cc2)c(=O)o1	25.1µM*	25.1µM*	-1.1%
Cc1cccc(C2NC(c3cccc(C)c3)C(C)C(=O)C2C)c1 (stereo not given)	-4.3%	-5.2%	4.0%
CCN1CC2=C(OC(N)=C(C#N)C2c2cccs2)/C(=C/c2cccs2)C1 (stereo not given)	35.5µM*	-19.7%	-2.6%
CCOc1cc(C(c2c(C)[nH][nH]c2=O)c2c(C)[nH][nH]c2=O)cc([N+](=O)[O-])c1O	-28.2%	-10.2%	-5.5%
CCOC(=O)c1cnc(SSc2ncc(C(=O)OCC)c(N)n2)nc1N	50.1µM*	126.9%	?
O=C1c2cc(Br)ccc2N(Cc2ccc(Br)cc2)S(=O)(=O)C1c1cc(Cl)c(Cl)cc1[N+](=O)[O-] (stereo not given)	/	2µM*	/
